# Activity calls are given as the source filed them. How the source made its calls: active means hit-call score of the fitted dose curve at least 0.9, where 1 is the maximum; inactive means score below 0.9.
# Experiment: ATG_PPRE_CIS: Attagene CIS-FACTORIAL HepG2 Assay for human Peroxisome Proliferator-activated Response Element (PPRE) (AID 2282958)
# Details: HepG2 PPRE cis-element reporter, Attagene transcription factor profiling; actives raise or lower the signal
# Protocol: ATG_CIS is a cell-based, multiplexed-readout assay that uses HepG2, a human liver cell line, with measurements taken at 24 hours after chemical dosing in a 24-well plate.ATG_PPRE_CIS is one of 52 assay component(s) measured or calculated from the ATG_CIS assay. It is designed to make measurements of mRNA induction, a form of inducible reporter, as detected with fluorescence intensity signals by Reverse transcription polymerase chain reaction (RT-PCR) and Capillary electrophoresis technology.Data from the assay component ATG_PPRE_CIS was analyzed into 1 assay endpoint. This assay endpoint, ATG_PPRE_CIS, was analyzed with bidirectional fitting relative to DMSO as the negative control and baseline of activity. Using a type of inducible reporter, measures of mRNA for gain or loss-of-signal activity can be used to understand the reporter gene at the transcription factor-level as they relate to the gene PPARA and PPARD and PPARG. Furthermore, this assay endpoint can be referred to as a primary readout, because this assay has produced multiple assay endpoints where this one serves a reporter gene function. To generalize the intended target to other relatable targets, this assay endpoint is annotated to the nuclear receptor intended target family, where the subfamily is non-steroidal.
# Human liver HepG2 cells are transiently transfected with multiple reporter transcription units (MRTUs) in 6-well plates using FuGene 6 reagent (Roche; 3 ml FuGene/1 mg DNA). The MRTU constructs are regulated by a cis-regulating element (promoter). […] A major difference between the CIS and TRANS system is that in CIS activities of endogenous TFs are measured, whereas the TRANS assay evaluates changes in activities of exogenous, chimeric NR-Gal4 proteins. […] At the end of 24 hour incubation, total RNA was isolated using TriZol reagent (Invitrogen). The isolated RNA is then reverse-transcribed using oligo(dT) primer and Mo-MLV reverse transcriptase (Invitrogen) with DNAse I (Ambion) treatment for 30 min. The one-tenth of the produced cDNA was amplified by PCR using Taq DNA polymerase (Invitrogen) and two reporter sequence-specific primers. The PCR products were fluorescently labeled by primer extension with 6-arboxyfluorescein (6-FAM) 5'-labeled reporter sequence-specific primer (2 min at 95 C, 20 s at 68 C and 10 min at 72 C) and these products were digested with 5U of HpaI (New England Biolabs) for 2h at 37 C. The fragments were purified using Qiaquick PCR columns (Qiagen), analyzed on an ABI 3130xL genetic analyzer (Applied Biosystems) with peak positions identified by using a set of X-rhodamine (ROX)-labeled MapMarker1000 molecular weight standards (BioVentures). The raw capillary electrophoresis data was processed using Attagraph software (Attagene).
SMILES,AC50,outcome
CCCc1c(OCCCOc2ccc(OCC(=O)O)cc2)ccc(C(C)=O)c1O,0.272 µM (active),
Cc1cccc(C)c1[N+](=O)[O-],,inactive
C=CC(C)(O)CCC=C(C)CCC=C(C)C (stereo not given),,inactive
O=C1CCCCCCCCCCCCCCO1,,inactive
CCc1c(C)cc(N)c(CC)c1N,,inactive
CCC(C)(O)CCC=C(C)C (stereo not given),,inactive
Cc1ccc(C=O)cc1,,inactive
CO[Si](CCCn1c(=O)n(CCC[Si](OC)(OC)OC)c(=O)n(CCC[Si](OC)(OC)OC)c1=O)(OC)OC,,inactive
NC(=O)Nc1ccc(Cl)cc1,,inactive
CSc1nc(NC2CC2)nc(NC(C)(C)C)n1,100 µM (active),
COc1cc2ncnc(Nc3cccc(Cl)c3)c2cc1OC,,inactive
COc1cc(C)cc(O)c1,,inactive
O=c1[nH]nnc2ccccc12,,inactive
O=P(c1ccccc1)(c1ccccc1)c1ccccc1,,inactive
CCC(C)CCCC(C)(C)O (stereo not given),,inactive
O=C(O)c1cccc([N+](=O)[O-])c1,,inactive
Nc1cc(Cl)c(O)c(Cl)c1,45.3 µM (active),
N#Cc1ccc(CC(=NNC(=O)Nc2ccc(OC(F)(F)F)cc2)c2cccc(C(F)(F)F)c2)cc1,,inactive
OCCOc1cccc(OCCO)c1,,inactive
CCN(CC)c1ccc(C(=C2C=CC(=[N+](CC)CC)C=C2)c2ccc(S(=O)(=O)O)cc2S(=O)(=O)[O-])cc1,,inactive

SMILES,AC50,outcome
COc1ccnc(CS(=O)c2nc3cc(OC(F)F)ccc3[nH]2)c1OC (stereo not given),,inactive
Cc1ccc(S)cc1,,inactive
C[C@]12CC[C@H]3[C@@H](CCC4=CC(=O)CC[C@@]43C)[C@@H]1CC[C@@H]2C(=O)CO,,inactive
CCCC/C=C\CCCCCCCCCC=O,,inactive
O=C(O)c1snc(Cl)c1Cl,,inactive
CCCCCC(CO)CCC (stereo not given),,inactive
CCCCCCCCCCCCN(CCCCCCCCCCCC)CCCCCCCCCCCC,,inactive
O=C(O)CCSCCC(=O)O,,inactive
Cc1ccc2n[nH]nc2c1,,inactive
CN(C)CCCN,,inactive
CC(C)CCCCCCCOC(=O)c1ccc(C(=O)OCCCCCCCC(C)C)c(C(=O)OCCCCCCCC(C)C)c1,,inactive
CC(=O)[C@H]1CC[C@H]2[C@@H]3CC=C4C[C@@H](O)CC[C@]4(C)[C@H]3CC[C@]12C,,inactive
C=C(C)C(=O)OCCOC(=O)CC(C)=O,,inactive
CC1(CO)CN(c2ccccc2)NC1=O (stereo not given),,inactive
CCOC(=O)c1ccccc1OC,,inactive
CC(=O)OCC=Cc1ccccc1,,inactive
CCN(CC)c1ccc2c(-c3ccccc3C(=O)O)c3ccc(=[N+](CC)CC)cc-3oc2c1,,inactive
CCCCC(CC)COCCC#N (stereo not given),,inactive
OCCCCCO,,inactive
CC(CCO)CCCC(C)(C)O (stereo not given),,inactive

# — PubChem BioAssay (EPA / NIEHS)
